Drawing on PubChem BioAssay, this text covers composite z-score and z-score for 16 molecules.

Test [1] in a line: small molecules captured by biotinylated probe aFSTL3 – biochemical, small-molecule microarray, fluorescence 635/667, stem cell growth factor project, primary screen (AID 1064).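 Further: measures binding of the biotinylated anti-FSTL3 antibody to printed compounds.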 Conditions: higher = more signal.
Test [2] is described as follows: binders from COS7 lysate, DM2A8 probe, primary screen, torsin A project, cell lysate, small-molecule microarray, fluorescence 635/667 (AID 1065). The note with it: higher = more signal, COS7 lysate expressing mutant human TOR1A.
The nature of test [3]: small molecules captured by biotinylated probe aFGF2 – biochemical, small-molecule microarray, fluorescence 635/667, stem cell growth factor project, primary screen (AID 1067).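 Further: measures binding of biotinylated aFGF2 protein to printed compounds on slides; z-score merges feature fluorescence and signal-to-noise across triplicate slides.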 Conditions: higher = more signal.
The nature of test [4]: small molecules captured by biotinylated probe aFGF10 – biochemical, small-molecule microarray, fluorescence 635/667, stem cell growth factor project, primary screen (AID 1071).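 Further: score merges 667 nm spot intensity and signal to noise from triplicate slides.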 Conditions: higher = more signal.
In test [5] the target is Neurogenic locus notch homolog protein 2 (Homo sapiens) (UniProt Q04721). Kind of test: small molecules binding Notch2 protein – biochemical, small-molecule microarray, 635 nm fluorescence, stem cell growth factors, primary screen (AID 1073). The note with it: higher = more signal.
Chain of Neurogenic locus notch homolog protein 2 (Homo sapiens) (Q04721 whole entry, looked up, canonical isoform): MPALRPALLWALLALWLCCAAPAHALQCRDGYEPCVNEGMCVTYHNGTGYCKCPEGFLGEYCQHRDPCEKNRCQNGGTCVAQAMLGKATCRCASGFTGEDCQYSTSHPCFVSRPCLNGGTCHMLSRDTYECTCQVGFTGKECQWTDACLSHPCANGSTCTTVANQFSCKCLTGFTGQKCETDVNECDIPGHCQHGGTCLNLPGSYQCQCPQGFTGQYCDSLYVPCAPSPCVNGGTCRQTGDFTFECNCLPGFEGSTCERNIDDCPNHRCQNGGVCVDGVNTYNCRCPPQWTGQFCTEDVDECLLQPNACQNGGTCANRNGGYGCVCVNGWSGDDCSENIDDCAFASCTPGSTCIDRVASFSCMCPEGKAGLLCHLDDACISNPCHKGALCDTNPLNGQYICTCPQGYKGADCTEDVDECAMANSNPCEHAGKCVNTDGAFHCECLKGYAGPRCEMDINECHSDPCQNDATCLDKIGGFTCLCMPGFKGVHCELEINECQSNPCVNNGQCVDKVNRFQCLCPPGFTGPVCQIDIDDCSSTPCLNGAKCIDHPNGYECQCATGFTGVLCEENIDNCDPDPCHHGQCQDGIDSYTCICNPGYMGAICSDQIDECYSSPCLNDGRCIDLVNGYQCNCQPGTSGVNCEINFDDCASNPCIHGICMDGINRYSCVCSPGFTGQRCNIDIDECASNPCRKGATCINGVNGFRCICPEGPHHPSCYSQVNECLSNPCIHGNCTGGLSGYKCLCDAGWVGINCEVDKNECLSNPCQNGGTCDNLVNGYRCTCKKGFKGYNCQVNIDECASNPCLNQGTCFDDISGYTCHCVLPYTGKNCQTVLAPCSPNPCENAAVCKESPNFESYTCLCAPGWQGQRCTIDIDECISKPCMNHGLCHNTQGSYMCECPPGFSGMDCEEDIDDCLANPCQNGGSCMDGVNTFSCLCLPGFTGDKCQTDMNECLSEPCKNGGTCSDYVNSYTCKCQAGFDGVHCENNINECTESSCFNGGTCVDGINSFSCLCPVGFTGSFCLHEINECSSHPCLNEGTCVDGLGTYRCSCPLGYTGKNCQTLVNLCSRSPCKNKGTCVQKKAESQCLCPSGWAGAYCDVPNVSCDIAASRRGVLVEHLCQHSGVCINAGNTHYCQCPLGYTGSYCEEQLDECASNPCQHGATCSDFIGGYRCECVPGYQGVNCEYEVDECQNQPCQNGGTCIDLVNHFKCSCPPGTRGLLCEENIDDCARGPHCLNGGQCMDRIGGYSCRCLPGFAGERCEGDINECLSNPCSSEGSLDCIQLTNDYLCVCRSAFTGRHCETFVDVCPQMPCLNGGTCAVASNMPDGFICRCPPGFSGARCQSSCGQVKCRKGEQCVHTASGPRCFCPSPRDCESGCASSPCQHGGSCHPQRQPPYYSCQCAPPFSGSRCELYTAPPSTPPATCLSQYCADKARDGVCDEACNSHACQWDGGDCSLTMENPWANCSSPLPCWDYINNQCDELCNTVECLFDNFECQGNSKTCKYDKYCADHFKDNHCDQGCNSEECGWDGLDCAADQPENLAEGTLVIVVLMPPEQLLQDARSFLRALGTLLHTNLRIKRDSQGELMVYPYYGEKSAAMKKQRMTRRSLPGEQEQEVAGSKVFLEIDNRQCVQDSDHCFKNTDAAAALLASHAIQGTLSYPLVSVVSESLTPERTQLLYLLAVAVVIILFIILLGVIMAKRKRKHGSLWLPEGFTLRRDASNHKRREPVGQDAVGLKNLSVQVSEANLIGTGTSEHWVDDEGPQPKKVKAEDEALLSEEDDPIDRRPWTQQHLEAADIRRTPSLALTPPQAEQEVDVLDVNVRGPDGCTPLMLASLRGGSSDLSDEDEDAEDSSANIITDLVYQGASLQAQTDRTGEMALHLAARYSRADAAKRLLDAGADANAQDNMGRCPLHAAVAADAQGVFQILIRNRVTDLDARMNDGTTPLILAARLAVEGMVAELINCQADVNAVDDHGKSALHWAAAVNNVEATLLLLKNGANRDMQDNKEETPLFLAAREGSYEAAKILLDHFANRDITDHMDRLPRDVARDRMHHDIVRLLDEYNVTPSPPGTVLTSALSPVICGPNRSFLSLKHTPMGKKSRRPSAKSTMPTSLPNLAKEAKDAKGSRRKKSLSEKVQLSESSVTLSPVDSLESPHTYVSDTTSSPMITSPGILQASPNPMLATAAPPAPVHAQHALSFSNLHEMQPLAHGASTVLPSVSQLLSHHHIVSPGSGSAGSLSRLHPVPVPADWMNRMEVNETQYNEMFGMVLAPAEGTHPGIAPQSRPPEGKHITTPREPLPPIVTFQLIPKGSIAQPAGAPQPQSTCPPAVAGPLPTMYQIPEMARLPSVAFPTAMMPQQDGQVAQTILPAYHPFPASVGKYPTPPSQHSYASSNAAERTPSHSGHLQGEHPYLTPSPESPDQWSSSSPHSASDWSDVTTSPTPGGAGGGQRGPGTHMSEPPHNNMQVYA
Test [6] addresses Pro-neuregulin-1, membrane-bound isoform (Homo sapiens) (UniProt Q02297). Description: small molecules binding neuregulin-1 protein – biochemical, small-molecule microarray, fluorescence 635/667, psychiatric disease protein project, primary screen (AID 1075).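 Further: score combines 667 nm spot fluorescence with signal to noise.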 The note with it: NRG1 binding, 635 nm fluorescence, higher = more signal.
The subject of test [7] is Neuregulin-1 EGF-like domain. Description: small molecules binding NRG1 EGF domain – biochemical, small-molecule microarray, 635 nm fluorescence, primary screen (AID 1081).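 Further: binding of the protein to compounds printed on small-molecule microarray slides.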 Conditions: higher = more signal.
Test [8] can be described thus: FRG1 expression reporter modulators in myotubes – cell-based, C2C12 myotubes, firefly/Renilla luciferase, luminescence, FRG1 inhibition for FSHD, primary screen (AID 1084). Conditions: FRG1 promoter luciferase, higher = more signal, called active from +8 up or from −8 down.
Test [9] is described as follows: small molecules captured by biotinylated probe aFST – biochemical, small-molecule microarray, fluorescence 635/667, stem cell growth factor project, primary screen (AID 1086).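 Further: score merges 667 nm fluorescence with signal-to-noise of each printed compound spot.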 Conditions: higher = more signal.
Test [10] in a line: binders of probe aHhip on microarray, primary screen, stem cell growth factor project, biochemical, small-molecule microarray, fluorescence 635/667 (AID 1087).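 Further: score merges spot fluorescence at 667nm with spot signal to noise ratio.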 Conditions: higher = more signal.

Active and inactive are the calls of the source.

Chain of Pro-neuregulin-1, membrane-bound isoform (Homo sapiens) (Q02297 whole entry, looked up, the tested form may be a part, canonical isoform): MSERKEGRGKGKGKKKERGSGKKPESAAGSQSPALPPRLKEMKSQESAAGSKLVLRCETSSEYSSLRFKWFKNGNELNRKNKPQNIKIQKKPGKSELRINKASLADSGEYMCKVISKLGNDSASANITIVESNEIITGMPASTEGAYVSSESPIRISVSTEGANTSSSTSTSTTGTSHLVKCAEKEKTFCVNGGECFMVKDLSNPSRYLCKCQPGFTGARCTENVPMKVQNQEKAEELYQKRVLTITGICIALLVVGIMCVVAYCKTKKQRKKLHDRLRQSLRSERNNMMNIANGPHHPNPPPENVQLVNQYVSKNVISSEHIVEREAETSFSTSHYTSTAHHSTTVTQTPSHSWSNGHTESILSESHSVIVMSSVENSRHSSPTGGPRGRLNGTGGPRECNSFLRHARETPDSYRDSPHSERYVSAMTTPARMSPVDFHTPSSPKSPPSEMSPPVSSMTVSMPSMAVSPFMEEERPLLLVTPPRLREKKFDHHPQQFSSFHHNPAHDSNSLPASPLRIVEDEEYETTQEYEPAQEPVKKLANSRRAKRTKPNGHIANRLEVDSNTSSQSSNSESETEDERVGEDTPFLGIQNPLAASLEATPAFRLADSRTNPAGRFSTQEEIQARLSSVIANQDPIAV

For `Cc1ccc(S[C@]2(C(=O)NCc3ccccc3)CC(=O)N(C3Cc4ccccc4C3)[C@@H]2c2ccc(CO)cc2I)cc1`, the composite z-score was -0.0093 in [1]; 0.247 in [2]; -0.123 in test [3]; -0.257 in [4]; -0.312 in [5]; 1.64 in test [6]. Moreover, the composite z-score in test [7] was -0.185; in test [9], -0.134; in test [10] it was -0.246. Also, in [8], the z-score was -1.73 (inactive).

For `COC(=O)[C@@]1(Cc2ccccc2)[C@H]2c3cc(C(=O)N4CCCC4)n(Cc4ccc(OC(F)(F)F)cc4)c3C[C@H]2CN1C(=O)c1ccccc1`, the composite z-score in test [1] is 1.38; in test [2], -0.277; in [3] it was 0.337; in test [4], 0.42; in test [5], 1.72; in test [6], 1.62. Besides, the composite z-score in test [7] worked out at 1.18; in test [9] it was 1.73; in test [10] it was 0.405. Moreover, the z-score in test [8] is 0.705 (inactive).

For the molecule `COc1ccc([Si](C)(C)[C@H]2[C@H](CCO)O[C@@]3(C(=O)N(Cc4cccc(N5CCOC5=O)c4)c4ccccc43)[C@@H]2C)cc1`, the composite z-score in test [1] was -0.167; in test [2], -0.16; in test [3], -0.034; in test [4], 0.674; in [5] it was 0.849; in test [6], 0.843. For the same molecule, the composite z-score in test [7] is 0.783; in test [9], -0.292; in [10], 0.0373. Besides, the z-score in [8] is -2.15 (inactive).

With `O=C1NC(=O)C2C1C=CC(C(O)c1ccc3c(c1)OCO3)N2Nc1ccc(Cl)cc1Cl` (stereo not given), the composite z-score is 0.358 in test [1]; -0.173 in [2]; -0.0274 in test [3]; 0.218 in test [4]; 1.22 in test [5]; 1.73 in [6]. The composite z-score is 0.543 in test [7], 0.176 in test [9] and -0.291 in test [10]. For the same molecule, the z-score in [8] is 1.28 (inactive).

Regarding `C=C(/C(=C/C[C@@H](OC(=O)c1ccncc1)c1cccc(OCCO)c1)c1cc(C(=O)OC)ccc1OC)C(C)C`, the composite z-score in test [1] is -0.295; in [2], 0.679; in test [3], -0.0549; in test [4] it was 0.579; in [5], 0.868; in test [6], 0.826. For the same molecule, the composite z-score in test [7] was 0.981; in test [9] it was 0.351; in test [10] it was -0.0994. In test [8], the z-score is -1.61 (inactive).

Regarding `CCCC[C@H]1OB(O)C[C@H]2C1=C(COc1ccccc1)Cn1c(=O)n(-c3ccccc3)c(=O)n12`, the composite z-score in test [1] is -0.211; in test [2] it was 0.556; in [3] it was -0.145; in test [4], 0.279; in [5], 0.403; in test [6] it was 1.01. Moreover, the values for the composite z-score in test [7], in test [9] and in [10] were 0.77, 0.415 and -0.164, respectively. The z-score in test [8] was -0.971 (inactive).

Consider `O=C1N(CCS(=O)(=O)c2ccccc2)Cc2ccccc2C[C@@]12COC(c1ccc(OCCCO)cc1)=N2`, for which the composite z-score in test [1] stood at 0.965; in [2], 0.667; in test [3], 0.212; in test [4] it was 0.613; in test [5] it was 1.45; in [6] it was 1.02. Further, the composite z-score in test [7] is 1.35; in [9] it was 1.58; in [10], -0.0459. Moreover, in test [8], the z-score is 0.0674 (inactive).

On to `CN(C)C(=O)[C@@]1(Cc2ccccc2N=[N+]=[N-])N=C(c2ccc(OCCCO)cc2)O[C@H]1c1ccccc1N=[N+]=[N-]`, for which the composite z-score in test [1] came to 0.982; in [2], 1.2; in test [3] it was 0.125; in test [4] it was 0.765; in test [5], 1.51; in test [6] it was 1.46. For the same molecule, the composite z-score was 0.73 in test [7], 1.53 in test [9] and 0.28 in [10]. For the same molecule, the z-score in [8] is -0.325 (inactive).

For the molecule `C=C(C)[C@@H]1CC=C(C(O)C2C=CC3C(=O)N(C4CCCCC4)C(=O)C3N2Nc2ccc(OC)cc2)CC1` (stereo not given in full), the composite z-score in [1] was -0.128; in test [2], 0.103; in test [3] it was 0.156; in test [4], 0.594; in [5], 1.45; in [6] it was 1.2. In addition, the composite z-score is 1.02 in [7], 1.32 in test [9] and -0.41 in test [10]. In addition, in test [8], the z-score was 0.0512 (inactive).

Regarding `NCCCCCCNC(=O)[C@H]1C[C@H]2C(=O)N3CCC[C@H]3C(=O)N2[C@H]1c1ccc(O)cc1`, the composite z-score in [1] was 0.185; in test [2] it was 0.533; in [3] it was -0.029; in [4] it was 0.176; in test [5], -0.45; in test [6] it was 1.23. Further, the composite z-score in test [7] is 1.22; in test [9], 0.0744; in [10] it was -0.184. In addition, the z-score in test [8] is -0.415 (inactive).

For `CCCCCCC#C[Si](O[C@H](c1ccccc1)c1cn(Cc2cccc(Cl)c2)nn1)(C(C)C)C(C)C`, the composite z-score is -0.194 in test [1]; 0.485 in test [2]; -0.161 in test [3]; 0.238 in test [4]; 0.631 in [5]; 0.485 in test [6]. In addition, the composite z-score in test [7] was 0.382; in test [9], -0.0431; in test [10], -0.0994. Also, in [8], the z-score is -0.891 (inactive).

With `C=CCNC(=O)[C@H]1[C@@H]2C(=O)O[C@@H](c3ccccc3)[C@@H](c3ccccc3)N2[C@@H](c2ccc(O)cc2)[C@]12C(=O)N(C(=O)OCCOC)c1ccc(C#CC3(O)CCCCCC3)cc12`, the composite z-score in test [1] came out at 0.228; in test [2], 0.494; in test [3] it was 0.0789; in test [4] it was 0.875; in test [5] it was 0.793; in [6], 1.2. For the same molecule, the figures for the composite z-score in test [7], in test [9] and in [10] were 1.27, 0.229 and 0.142, respectively. In test [8], the z-score was 0.168 (inactive).

For `CO[C@H]1O[C@H](CO)[C@@H](OC(=O)c2ccc(Br)cc2)[C@@H]2OC(=O)[C@H](Cc3cccc(Br)c3)C/C=C/C[C@@H](Cc3cccc(Br)c3)C(=O)O[C@@H]12`, the composite z-score in test [1] came to 0.174; in [2] it was 0.665; in test [3] it was 0.0376; in test [4], 1.12; in test [5], 1.43; in [6], 1.43. Besides, the composite z-score in test [7] stood at 1.06; in test [9] it was 0.551; in test [10], 0.319. Besides, the z-score in test [8] is 0.374 (inactive).

`C=C[C@H](C)[C@H](OC(=O)Nc1ccc(SC)cc1)c1ccc(O)c2ccccc12`: the composite z-score in test [1] was -0.0571; in test [2] it was -0.0235; in test [3], 0.0243; in [4] it was -0.624; in test [5], -0.718; in [6], 0.583. The values for the composite z-score in test [7], in [9] and in [10] were 1.05, -0.744 and -0.268, respectively. For the same molecule, the z-score in test [8] is 2.77 (inactive).

For `CC1=C2[C@@H](CCc3ccccc3)OB(O)C[C@@H]2[C@@H]2C(=O)C=CC(=O)[C@@H]2C1`, the composite z-score was -0.741 in test [1]; 0.654 in test [2]; -0.0887 in test [3]; 1.13 in test [4]; 1.38 in test [5]; 0.51 in test [6]. Moreover, the figures for the composite z-score in [7], in [9] and in test [10] were 0.976, 0.32 and -0.16, respectively. The z-score in [8] was -1.57 (inactive).

In the case of `COC(=O)[C@@]1(Cc2ccccc2)[C@H]2c3cc(C(=O)N(C)C)n(Cc4ccc(O)c(OC)c4)c3C[C@H]2CN1C(=O)c1ccccc1`, the composite z-score turned out to be 0.709 in [1]; 1.36 in test [2]; 0.0487 in [3]; 0.523 in test [4]; 1.56 in test [5]; 0.934 in [6]. For the same molecule, the composite z-score amounted to 1.24 in [7], 1.91 in [9] and 2.58 in [10]. The z-score in test [8] is 3.26 (inactive).
